# Shown are actives, neighbours in structure and some others; about 2.7% of the full set was active somewhere.
# ATXN2 expr inh: reduces ATXN2 reporter expression in HEK-293 cells; HEK-293 ATXN2-luciferase reporter, luminescence, 24 h; Potency, µM (titrated, usually from 57 µM), without a hit: at the highest dose activity change, negative = inhibition, actives largely listed as inhibitors; 0.72% of 360,000 active; AID 1745845; note: % is set by controls: 0 for no effect and ±100 for the full control effect; nearly all actives have a fitted effect of over 55% in size
#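 ATXN2-luciferase reporter cells (luciferase flanked by upstream and downstream ATXN2 gene portions) were treated 24 h at 37 °C with compounds at up to 57 uM. SteadyGlo luminescence gave expression; GF-AFC fluorescence gave viability.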
# ATXN viability: viability counter-screen for ATXN expression inhibitors; 0.49% of 400,000 active; S2 cells (HEK-293 line with an ATXN2-luciferase reporter) viability, CellTiter-Fluor protease fluorescence, 24 h; Potency, µM (doses to about 56.7 µM), usual class: cytotoxic; note: nearly all actives have a fitted effect of over 40% in size
# TGFb inhibitor: TGF-b pathway inhibition. HepG2 CAGA-GFP TGF-b/SMAD3 reporter, GFP fluorescence, 18 h; TGF-beta stimulated, 500 pg/mL final. Potency, µM (highest dose often 46.1 µM), for the others: at the highest dose activity, negative = inhibition, most hits filed as inhibitors. 1.2% of 410,000 active; note: % is set by controls: 0 for no effect and ±100 for the full control effect; nearly all actives have a fitted effect of over 65% in size
#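 Using HEPG2 CAGA-GFP reporter cells at 1000 cells/well, we pinned test compounds, stimulated with recombinant TGF-beta (500 pg/mL final) and measured total well GFP after 18 h.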
# HepG2 tox: counter-screen for TGF-b inhibitors: cytotoxicity in HepG2 cells | Potency, µM (top dose mostly 46.1 µM), for the others: at the top dose activity change, negative = cytotoxicity, hits mostly cytotoxic | HepG2 CAGA-GFP viability, ATP luminescence, 18 h | 0.76% of 410,000 active
#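 CellTiter-Glo luminescence gave cytotoxicity after 18 hours at 37 degrees C. The cells were HepG2 CAGA-GFP in 1% FBS DMEM, stimulated with 500 pg/mL TGF-beta after compound addition. %Activity was normalised to no-cell wells (complete cell-killing) and DMSO (no toxicity), and curves were fitted and classified.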
# ALOX12 inh: inhibitors of human 12S-lipoxygenase ALOX12; purified 12hLO, xylenol orange hydroperoxide absorbance; 1.1% of 580,000 active; AID 1671190; Potency, µM (top dose mostly 108 µM), without a hit: at the highest dose activity change, negative = inhibition, most hits filed as inhibitors; note: % is set by controls: 0 for no effect and ±100 for the full control effect
# Target sequence (P18054 whole entry, looked up): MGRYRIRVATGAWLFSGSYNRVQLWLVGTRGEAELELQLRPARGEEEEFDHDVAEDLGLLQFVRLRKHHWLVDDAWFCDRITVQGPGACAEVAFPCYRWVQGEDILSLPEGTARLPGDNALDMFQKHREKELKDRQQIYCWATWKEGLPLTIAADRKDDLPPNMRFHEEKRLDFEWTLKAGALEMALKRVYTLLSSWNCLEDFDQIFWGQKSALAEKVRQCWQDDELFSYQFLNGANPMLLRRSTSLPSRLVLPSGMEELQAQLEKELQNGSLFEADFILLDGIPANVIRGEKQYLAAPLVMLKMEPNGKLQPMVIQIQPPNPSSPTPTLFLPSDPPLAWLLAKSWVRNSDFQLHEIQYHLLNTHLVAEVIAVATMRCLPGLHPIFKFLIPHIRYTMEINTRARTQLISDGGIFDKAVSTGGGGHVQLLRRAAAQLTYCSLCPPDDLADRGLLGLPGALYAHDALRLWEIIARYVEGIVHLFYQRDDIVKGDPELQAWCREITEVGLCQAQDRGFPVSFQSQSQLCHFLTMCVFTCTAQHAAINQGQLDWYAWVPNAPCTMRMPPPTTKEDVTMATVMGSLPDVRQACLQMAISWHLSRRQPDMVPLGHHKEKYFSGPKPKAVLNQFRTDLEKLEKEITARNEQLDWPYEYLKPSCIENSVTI
#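 Purified human 12hLO (150 nM final) in 25 mM Hepes, 0.01% Triton X-100, pH 7.0 was preincubated 15 min at room temperature with compound. Then 40 uM arachidonic acid was added, 30 min. Hydroperoxide was read by Fe-XO absorbance ratio 573/405 nm.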
# The depositor's hits bear a star; i = inactive; ? = inconclusive; . = no result given; ! = not confirmed by another sample; [ ] = remark or other dose. Calls come from the whole dose curve; as a rule, active = well fitted curve in the direction sought with a large enough effect; inconclusive = small, poorly fitted or top-dose-only effect, or another doubt; inactive = no such curve, though single readings can be large; an effect the other way counts as inactive or inconclusive. Potency is the fitted concentration of half-maximal effect.
SMILES,ATXN2 expr inh,ATXN viability,TGFb inhibitor,HepG2 tox,ALOX12 inh
Nc1ccc(N2CCCCC2)cc1N1CCCCC1,-4.1%,i,10µM*,-28.7%,253.6%
Cc1ccc(NC(=O)Cc2coc3ccc(C(C)C)cc23)cc1Cl,-8.4%,?,11.2µM*,-32.1%,-21.7%
CC(C)NC(=O)c1ccc(-n2c(-c3ccccc3)cc3c2CCCCC3)cc1,.,.,0.0%,-10.5%,-10.4%
Cc1ccc(-c2nnc(Nc3ccc4c(c3)OCO4)c3ccccc23)cc1S(=O)(=O)NCCO,0.3%,i,?,31.1%,8.3%
CCCc1nnc(NC(=O)c2cc(-c3ccc4c(c3)OCCO4)on2)s1,.,.,.,.,4.9%
Cc1cccc(NC(=O)c2ccc([N+](=O)[O-])s2)c1C,-38.7%,?,11.2µM*,14.1µM*,-18.1%
O=c1[nH]c(=O)n(C2C[C@H](O)[C@@H](CO)O2)cc1C(F)(F)F (some centres not stated),?,?,-3.1%,-4.0%,-1.5%
Cc1nc(NCCC(C)C)sc1C(=O)NC1CC1,.,.,.,.,63.3%
COc1ccc(CC(N)c2csc(NC(=O)Nc3ccc(OC)cc3)n2)cc1 (configuration not stated),?,?,?,-81.6%,-26.1%
FC(F)(F)c1ccccc1-c1cncnc1-n1ccnc1,.,.,.,.,-12.1%
C[C@H](CO)N1C[C@H](C)[C@@H](CN(C)C(=O)Nc2ccccc2)Oc2c(NC(=O)Nc3ccc(C(F)(F)F)cc3)cccc2C1=O,?,.,15.8µM*,-97.5%,?
COc1ccc(OC)c(-c2nnc3ccc(-c4ccc(OC)c(O[C@@H]5CCOC5)c4)nn23)c1,27.3µM*,.,.,.,?
Oc1ccc(-c2csc(Nc3cccc(O)c3)n2)cc1,.,.,.,.,39.8µM*
CCOc1cc(C(=O)NCc2n[nH]c(=O)c3ccccc23)cc(OCC)c1OCC,.,.,.,.,-3.7%
C/C(=N\NC(=O)Cc1ccc(Cl)c(Cl)c1)c1cccnc1,-16.3%,i,16.6%,2.3%,18.0%
COc1ccc(-c2c(C#N)c(N)nc3c2c(=O)n(C)c(=O)n3C)cc1,-7.8%,i,20.0%,-6.8%,52.1%
N#Cc1ccc(C(=O)/C=C/c2cc3ccccc3nc2N2CCOCC2)cc1,.,.,.,.,11.2µM*
O=C(NC(=S)Nn1cnnc1)c1ccccc1Cl,2.7%,i,1.6%,-6.9%,?
CC(C)CCC(=O)NCC(C)N1CCCC1 (configuration not stated),.,.,.,.,-85.6%
CCc1cc(C(c2ccc(OC)cc2)N2CCOCC2)c(NC(=O)c2ccco2)s1 (configuration not stated),.,.,.,.,7.08µM*
C=CC[C@@H](CC(=O)N(CCO)Cc1ccccc1)C(=O)N[C@H](COC(=O)[C@@H](CC=C)Cc1ccc(F)cc1)Cc1c[nH]c2ccccc12,0.0%,?,?,-12.9%,?
COc1cc(CNn2cn[nH]c2=S)cc(Cl)c1OCc1ccc(F)cc1,-14.4%,i,0.1%,0.7%,?
O=C(Cc1cccs1)NC1CCCC(C(F)(F)F)C1 (configuration not stated),.,.,.,.,-18.2%
O=C(NCCc1c[nH]c2ccc(F)cc12)C1CCN(c2nc(Cl)nc3nc[nH]c23)CC1,.,.,.,.,-0.2%
CCC/C=C/c1ccc(CN2C(CC(C)C)C(=O)N(Cc3cn(CCC4OCCCO4)nn3)CCS2(=O)=O)cc1 (configuration not stated),?,.,12.6µM*,15.8µM*,?
SMILES,ATXN2 expr inh,ATXN viability,TGFb inhibitor,HepG2 tox,ALOX12 inh
CCCC(=O)c1ccc(O)cc1,.,.,.,.,16.0%
OC(c1ccc(F)cc1)c1nc(-c2cncnc2)cs1 (configuration not stated),-1.8%,i,-0.2%,3.55µM*,9.0%
CCN1CSC(=S)N(Cc2ccc(OC)cc2)C1,.,?,3.98µM*,7.94µM*,-25.0%
Cc1cccc(NC(=O)c2ccc[n+]([O-])c2)n1,.,.,.,.,7.0%
S=C(NCCCc1ccccc1)Nc1ccccc1,2.4%,i,0.0%,-11.3%,?
Cc1noc(/C=C/c2cccs2)c1S(=O)(=O)N1CCC(C(=O)Nc2ccc(F)c(Cl)c2)CC1,.,.,6.31µM*,-24.2%,?
CCNC(=O)Nc1ccc2c(c1)c(=O)n(C)n2Cc1ccc(Cl)cc1,9.2%,i,22.7%,10.8%,14.1µM*
CCc1ccc(-c2cn3c(n2)sc2cc(C(=O)NC4CCCCC4)ccc23)cc1,.,.,-3.1%,-2.8%,-12.7%
CC1=C(C(=O)Nc2ccccc2)C(c2ccc(Cl)cc2)N2C(=O)CSC2=N1 (configuration not stated),.,.,.,.,-6.2%
NS(=O)(=O)c1ccc(N/N=C/c2ccsc2)c([N+](=O)[O-])c1,.,.,.,.,-7.7%
CCn1nc(C)cc1-c1nnc(Sc2ncc([N+](=O)[O-])s2)n1C,.,3.55µM*,2.82µM*,3.98µM*,?
O=C(NC(NNc1ccc([N+](=O)[O-])cc1)(C(F)(F)F)C(F)(F)F)c1ccc(Cl)cc1,?,i,?,-4.8%,35.5µM*
C=CCNC(=S)N/N=C/c1ccc(-c2ccc(OC)cc2)o1,-29.8%,.,?,-39.4%,39.8µM*
Cc1ccc(-c2nc(-c3ccc(F)cc3)no2)cc1,.,.,.,.,-46.6%
COc1nc(N(C)C)nc(-n2cnc(SCc3ccccc3)n2)n1,.,.,.,.,-23.2%
S=C1NC(c2ccccc2)N2C(=S)NC(c3ccccc3)N12 (configuration not stated),35.7%,i,?,6.8%,15.8µM*
Cc1noc(C)c1-c1ccc(C(=O)NCCN2CCOCC2)c2occc12,41.1%,i,35.2%,0.5%,-38.0%
CC(=O)NC1(C)CCN(Cc2cnc(-c3cccc(F)c3)s2)CC1,.,.,.,.,50.1µM*
CCOc1ccc(-c2ccc(/C=C3/C(=N)N4C=CSC4=NC3=O)o2)c([N+](=O)[O-])c1,25.1µM*,.,-4.4%,36.0%,-9.4%
